In ChEMBL document CHEMBL3988442, “University of Dundee, Small-Polar-MMV Screening Library” (2021) one finds Percent Effect data, which are given here for 50 compounds.

In experiment [1] the target is T1, Aspartate--tRNA(Asp/Asn) ligase (Mycobacterium tuberculosis (strain ATCC 25618 / H37Rv)) (UniProt P9WFW3). Further: in the data most compounds retested in dose-response had high values.
T1 sequence (whole entry): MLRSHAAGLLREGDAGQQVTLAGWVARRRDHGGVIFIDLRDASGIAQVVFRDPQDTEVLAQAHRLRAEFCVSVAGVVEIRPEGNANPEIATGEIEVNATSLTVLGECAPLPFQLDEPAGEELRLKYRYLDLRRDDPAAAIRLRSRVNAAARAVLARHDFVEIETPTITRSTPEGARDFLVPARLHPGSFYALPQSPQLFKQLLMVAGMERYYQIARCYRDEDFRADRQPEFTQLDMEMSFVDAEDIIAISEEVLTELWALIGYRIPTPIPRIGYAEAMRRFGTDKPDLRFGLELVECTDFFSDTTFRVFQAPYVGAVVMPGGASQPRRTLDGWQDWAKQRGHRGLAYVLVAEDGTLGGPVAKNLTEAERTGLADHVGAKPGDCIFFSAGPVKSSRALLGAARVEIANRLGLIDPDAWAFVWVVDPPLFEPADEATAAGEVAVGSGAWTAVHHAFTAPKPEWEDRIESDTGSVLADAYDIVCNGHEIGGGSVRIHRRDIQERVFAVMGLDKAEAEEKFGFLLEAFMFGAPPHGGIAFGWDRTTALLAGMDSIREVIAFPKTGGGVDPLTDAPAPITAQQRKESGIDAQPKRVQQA
The experiment in a line: Assay for Asp RNA synthetase-1 from Mycobacterium tuberculosis. The class given is functional. The arrangement: scale not given: direction of the effect not stated beside the values. Particulars: 30 µM.

The target of experiment [2] is Shiga toxin 2 (Escherichia coli O157:H7) (UniProt P09385+P09386). The experiment in a line: E. coli 0.157:H7 Shiga Toxin SOP - stx2 screening assay. The class given is functional. Further details: scale not given: direction of the effect not stated beside the values. To be noted: 30 µM.

With `CCc1n[nH]c(C2CN(C(=O)CCc3cccs3)CCO2)n1` (stereo not given), the Percent Effect in experiment [1] was -2.02%; in experiment [2], -49.5%.
For `Cn1cc(Cl)cc1C(=O)N1CCN(Cc2ccsc2)CC1`, in that order: -1.54% and 15.6%.
Turning to `Cn1cc2c(n1)C(COCC1CC1)CN(Cc1ccccn1)C2` (stereo not given), the results for the Percent Effect in experiment [1] and in experiment [2] were -2.25% and 9.17%, respectively.
For `O=C(c1ccn(-c2cccc(Cl)c2)n1)N1CCN(C2CC2)CC1`, in that order: -1.64% and 20.3%.
The corresponding values for `Cc1cccn2c(=O)cc(CN3CCCCC3Cn3cncn3)nc12` (stereo not given) are -0.0141% and -18.4%.
For `COCCN1CCc2cc(C(=O)NCC3CC3)c(NC(C)C)nc2CC1`, the Percent Effect in experiment [1] stood at 7.66%; in experiment [2] it was 6.55%.
Consider `CCS(=O)(=O)Nc1ccc(C(=O)NCCCN2CCCC2)cc1`, for which the Percent Effect in experiment [1] is 8.39%; in experiment [2] it was -19%.
Take `Cc1occc1CNC(=O)N(CCCO)C1CCc2ccccc21` (stereo not given): the Percent Effect is -3.25% in experiment [1] and 8.04% in experiment [2].
For `CC(=O)Nc1nc(CN2CCCC2Cn2cc(C)cn2)cs1` (stereo not given), in that order: -2.91% and -25.9%.
For `Nc1nc(C2CCN(C(=O)c3cscn3)CC2)cs1`, in that order: 2.54% and -10.9%.
For `COc1cccc(CN2CCCCCC2c2cccs2)c1O` (stereo not given), in that order: 0.335% and -75.8%.
With `CC(=O)N1CCCN(C(=O)NCc2cc[nH]n2)CC1`, the Percent Effect in experiment [1] was -1.74%; in experiment [2], -9.44%.
Consider `Cc1nc(CN2CCN(C(=O)c3cc(C4CC4)on3)CC2)cs1`, for which the Percent Effect in experiment [1] is -5.68%; in experiment [2] it was 24.9%.
The corresponding values for `CC(=O)N1CC(=O)N(c2cnn(C)c2)CC12CCN(Cc1ccoc1)C2` (stereo not given) are -2.35% and 0.489%.
As to `Cc1ccn(-c2ccccc2NCc2ccccn2)n1`, the figures for the Percent Effect in experiment [1] and in experiment [2] were 0.661% and 4.81%, respectively.
Take `CC(Cn1cccn1)NC(=O)Nc1ccc(N(C)C)nc1` (stereo not given): the Percent Effect in experiment [1] was 1.98%; in experiment [2], -47.5%.
For `CC(NC1(CNC(=O)CC(C)(C)C)CCOCC1)c1ccccc1` (stereo not given), in that order: 9.41% and 20.8%.
The corresponding values for `CC(=O)N(C)c1nc(CN2CCOC(Cn3cccn3)C2)cs1` (stereo not given) are 3.18% and -10.3%.
`CCc1nc(C2CCCN2C(=O)c2ccc3c(c2)nnn3CC)no1` (stereo not given): the Percent Effect in experiment [1] was -5.04%; in experiment [2], 1.14%.
The corresponding values for `Cc1cc(C)n(CC(=O)NC(Cc2ccsc2)c2ccccn2)c(=O)n1` (stereo not given) are -2.19% and -15.3%.
Regarding `CNCC(=O)N1CCCC(c2nccnc2Oc2cccc(F)c2)C1` (stereo not given), the Percent Effect in experiment [1] was 1.72%; in experiment [2] it was 4.34%.
For `O=C1NC2(CCN(Cc3cccnc3)CC2)CC1c1ccncc1` (stereo not given), in that order: 7.31% and -19.6%.
The corresponding values for `CC(=O)NCCNC(=O)c1cnc(-c2ccccc2)nc1` are 4.64% and -11.3%.
Consider `NCCn1nc(C2CCN(Cc3ccc(Cl)c(Cl)c3)C2)c2nccnc21` (stereo not given), for which the figures for the Percent Effect in experiment [1] and in experiment [2] were -4% and -105%, respectively.
As for `CC(C)c1nc(C2CCCN(C(=O)c3ccc4[nH]cnc4c3)C2)no1` (stereo not given), the values for the Percent Effect in experiment [1] and in experiment [2] were 2.42% and 0.178%, respectively.
For the compound `CC(=O)N1CCCC1c1nnc2n1CCCCC2` (stereo not given), the values for the Percent Effect in experiment [1] and in experiment [2] were -0.915% and 0.261%, respectively.
The corresponding values for `Cc1cccc(C(=O)N2C[C@@H]3CCN(c4cccnc4)C[C@@H]3C2)c1` are 3.96% and -5.99%.
For `CN(Cc1cnn(-c2ccccc2)n1)CC1CCCN1c1cccnn1` (stereo not given), in that order: 1.85% and 16%.
For `CC1CCCN(C(=O)c2csc(S(N)(=O)=O)c2)CC1` (stereo not given), in that order: 0.324% and -19.1%.
In the case of `Cc1nc(N2CCOCC2)nc2c1CN(C(=O)Cc1ccccn1)CC2`, the Percent Effect was -2.71% in experiment [1] and -57.2% in experiment [2].
The corresponding values for `CCc1[nH]ncc1C(=O)N1CCCC(n2nc(C)nc2C)C1` (stereo not given) are -1.03% and 12.8%.
Consider `Cc1nc(-c2ccsc2)ccc1C(=O)NCCN1CCOCC1`, for which the Percent Effect was -2.94% in experiment [1] and -4.33% in experiment [2].
For `CCn1nc(CNC(=O)C2CC(=O)N(C3CCCC3)C2)c2ccccc21` (stereo not given), in that order: 2.02% and -13.1%.
For `CN(C)C(=O)COC[C@]12COC[C@H]1CN(CC1CCC1)C2`, in that order: -8.17% and -9.5%.
`CC(C)Cc1nc(OCC(N)=O)c(C#N)c2c1CCC2`: the Percent Effect is 2.64% in experiment [1] and -13.7% in experiment [2].
For `O=C(c1ccc(C2CCCO2)s1)N1Cc2ccccc2C1` (stereo not given), in that order: 0.948% and -61.8%.
For `Cc1ccccc1C(=O)N1CCC(n2nnc3cc(F)ccc32)CC1`, in that order: -5.01% and -1.06%.
The corresponding values for `O=C(c1ccccn1)N1CCCC(c2nccn2CC2CCC2)C1` (stereo not given) are 4.83% and -29.9%.
For `Cn1cnnc1S(=O)(=O)C1CCN(S(=O)(=O)C2CC2)CC1`, the Percent Effect in experiment [1] was -0.604%; in experiment [2], -7.38%.
The corresponding values for `CNC(=O)CS(=O)(=O)C1CCN(S(=O)(=O)c2c(F)cccc2F)CC1` are -1.03% and -5.55%.
As for `CCOc1ccnc(N2CCN(C(=O)c3cccnc3O)CC2)n1`, the Percent Effect in experiment [1] was -5.14%; in experiment [2], 6.95%.
As to `Fc1cnc(N2CCOCC3(CCCN(c4nncs4)C3)C2)nc1` (stereo not given), the values for the Percent Effect in experiment [1] and in experiment [2] were -3.89% and 6.61%, respectively.
With `CCN(CC)C(=O)C(c1ccccc1)N1CCn2c(C)nnc2C1` (stereo not given), the Percent Effect in experiment [1] is -4.06%; in experiment [2], 4.2%.
For `CN(C)CCN1CCC2(CC1)CN(c1cccnc1)C(=O)CO2`, in that order: 4.6% and -5.11%.
As for `O=C(NCCn1ccc(-c2ccccn2)n1)c1ccncc1`, the Percent Effect in experiment [1] is -6.73%; in experiment [2], -58.6%.
Turning to `Cc1nc(CN(C)C2CCN(CC(=O)NC3CCOCC3)C2)no1` (stereo not given), the values for the Percent Effect in experiment [1] and in experiment [2] were -1.22% and 17.1%, respectively.
For `Cc1ccc(O)c(CNC2CCc3nc(C(C)C)nn3C2)n1` (stereo not given), in that order: 2.88% and 1.45%.
For `CN(C)S(=O)(=O)c1ccc(CN2CCCC2c2ccccc2)o1` (stereo not given), in that order: 4.24% and -1.81%.
The corresponding values for `O=C(c1cnco1)N1C[C@@H]2CC[C@H](Oc3cccc(F)c3)[C@@H]2C1` are -3.5% and -73.9%.
`CN1C(=O)C(C)(C)COc2cc(NS(=O)(=O)c3ccccc3)ccc21`: the Percent Effect in experiment [1] is -5.61%; in experiment [2], 8.93%.
